Screen size: about 320,000 compounds; about 2,100 (0.66%) were called active. Roughly 53% stayed inconclusive and do not appear here. The sample holds actives, similar compounds and a random draw of the others, so the mix is not that of the screen. Calls follow the shape of the dose curve; as a rule, active = well fitted inhibition curve with a large enough effect in the signal ratio, with a control signal flat (not every such curve was filed as active); inconclusive = small, poorly fitted or top-dose-only effect, or effect the other way, or a change in a side signal; inactive = flat fitted curve, though single readings scatter; the % refers to the signal ratio.
Assay: qHTS Assay for Lipid Storage Modulators in Drosophila S3 Cells;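 as to cell number change: cells counted by Cell Tracker Red CMTPX staining in the red channel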; as to lipid storage change, negative = inhibition: % is scaled to controls: 0 for no effect and ±100 for the full control effect
Conditions: BODIPY lipid droplet fluorescence, 18-24 h, cells fed with added oleic acid; cell number change: measured here: cell count max response; series mostly up to 46.1 µM; lipid storage change, negative = inhibition: at the top concentration
Source text: NIH Molecular Libraries Probe Production Centers Network [MLPCN] NIH Chemical Genomics Center [NCGC] MLPCN Grant: 1 R03 MH085686-01 Assay Submitter (PI): Beller, Mathias; Max-Planck-Institut fur Biophysikalische Chemie NCGC Assay Overview: Storing lipids as a reservoir for energy or the anabolism of elementary metabolites is a common feature of probably all cells and is conserved from bacteria to humans. The universal cellular lipid storage organelle is the so-called lipid storage droplet (LD). Although ubiquitous, LDs share a simple structure composed of a hydrophobic core that harbors the storage lipids, which is shielded by a droplet-specific phospholipid monolayer to which proteins are attached. The current model of LD biogenesis involves an incorporation of the lipid core into the membrane leaflets of the endoplasmic reticulum (ER) followed by a subsequent budding-like maturation of a LD, which ultimately pinches off. Once released, LD volume can increase by localized lipogenesis or fusion of existing droplet. Storage lipids are re-mobilized enzymatically by lipase activity. Lipase regulation in the adipocyte is heavily studied and involves multiple components including catecholamine signaling, the LD-associated proteins Perilipin and comparative gene identification (CGI-58) and at least two lipases named hormone sensitive lipase (HSL) and adipocyte triglyceride lipase (ATGL). LD regulation outside of the adipocyte is poorly understood and only few components are known. However, there is an urgent need to learn more about ectopic fat depots as mislocalized storage of lipids, for example in the liver or muscle, is an eminent health problem associated with insulin resistance or the metabolic syndrome. We developed a laser-scanning cytometer assay to enable 1,536-well screening and combined the results of the small molecules screen with an RNAi database based on lipid storage.
Triacsin C (Sigma-Aldrich T-4540), an inhibitor of long-chain fatty acyl CoA synthetase that blocks synthesis of triglycerides, was used as a positive control for lipid under-storage. A total of 23 nL of compound solution of different concentrations were transferred to the assay plates using a Kalypsys pin tool equipped with a 1,536-pin array containing 10-nL slotted pins (FP1S10, 0.457-mm diameter, 50.8 mm long; V&P Scientific). One microliter of oleic acid (400 uM) was added, and the plate was lidded with stainless steel rubber gasket lined lids containing pinholes. […] Fluorescence was detected by excitation of the fluorophores with a 488-nm laser on an Acumen Explorer (TTP Lab Tech). The total intensity in channel 2 (500-530 nm) reflected lipid droplet accumulation. Cells were detected using channel 3 (575-640 nm) with 5-um width and 100-um depth filters. The ratio of the number of objects in PMT channel 2 over the number of objects in PMT channel 3 was also calculated. Percent activity was computed relative to an internal control (100% inhibited lipid droplet deposition due to the presence of 20 uM Triacsin C), which was added to 32 wells/plate.
In the case of CCOP(=S)(NN(Cc1ccccc1)C(=O)c1ccccc1)OCC, the Potency is reported as 6.51 µM (active) and the cell number change is reported as -8.12%.
For CN(C)c1ccc(NC(=O)CN2C(=O)CN=C(c3ccccc3)c3cc(Cl)ccc32)cc1, the “lipid storage change, negative = inhibition” value was -4.46% (inactive) and the cell number change was 4.79%.
In the case of CCCCCCn1c(=O)c(C(=O)Nc2ccncc2)c(O)c2ccccc21, the “outcome” value is reported as “inactive” and the cell number change is reported as 15.2%.
In the case of COc1ccc(C)cc1NC(=O)c1c(C)nn(Cc2ccccc2)c1Cl, the “lipid storage change, negative = inhibition” value is reported as -6.79% (inactive) and the cell number change is reported as -8.13%.
In the case of C=C(COC(C)=O)CC1CC(O)[C@]2(C)OC3CC4OC5C[C@]6(C)O[C@]7(C)CCC8OC9C[C@]%10(C)OC%11C(C)=CC(=O)OC%11CC%10OC9C[C@@H](C)C8OC7CC6O[C@]5(C)C/C=C\C4OC3CC2O1 (some centres not stated), the “lipid storage change, negative = inhibition” value is reported as -27.9% (inactive).
For COc1ccc(-n2c(O)c(C(C)=NCCN3CCNCC3)c(=O)[nH]c2=O)cc1, the “lipid storage change, negative = inhibition” value was -10.9% (inactive) and the cell number change was -2.05%.
With COC(=O)C1=C(c2ccccc2OCc2ccccc2)C[C@@H]2CC[C@H]1N2C(=O)NCc1ccc(OC)cc1 the “lipid storage change, negative = inhibition” value was -5.69% (inactive) and the cell number change was -4.45%.
For CCOC(=O)N(C)c1ccc(C(O)(C(=O)OC)C(F)(F)F)cc1 (configuration not stated), the “lipid storage change, negative = inhibition” value was 11.7% (inactive) and the cell number change was 10.8%.
For OC(c1ccccc1)(c1ccccc1)C1CCCN1 (configuration not stated), the “lipid storage change, negative = inhibition” value was 2.1% (inactive) and the cell number change was -1.52%.
In the case of COc1cccc2cc(-c3cc(=O)oc4ccc(OC(=O)N(C)C)cc34)oc12, the “lipid storage change, negative = inhibition” value is reported as 25.5% (inactive) and the cell number change is reported as -3.98%.
With NC(=O)C1CCN(/C=C2\C(=O)NC(=O)N(Cc3ccco3)C2=O)CC1 the “lipid storage change, negative = inhibition” value was -3.16% (inactive) and the cell number change was 6.38%.
With CCCCNC(=O)CN1C(=O)CN=C(c2ccccc2)c2ccccc21 the “lipid storage change, negative = inhibition” value was -1.07% (inactive) and the cell number change was 20.3%.
With CCOP(=O)(OCC)C(Cc1ccccc1)NC(C)=O (configuration not stated) the “lipid storage change, negative = inhibition” value was -8.92% (inactive) and the cell number change was 6.58%.
For CCOC(=O)C1(CCc2ccccc2)CCN(Cc2csc(C(C)=O)c2)CC1, the “lipid storage change, negative = inhibition” value was -8.12% (inactive) and the cell number change was 3.18%.
For COC(=O)C1=C(c2ccc(-c3ccccc3)c(F)c2)C[C@@H]2CC[C@H]1N2C(=O)NC1Cc2ccccc2C1, the Potency was 7.31 µM (active) and the cell number change was -24.5%.
In the case of O=C(COc1ccccc1Cl)N1CCCC(N2CCN(c3ccc(F)cc3)CC2)C1 (configuration not stated), the “outcome” value is reported as “inactive” and the cell number change is reported as -2.12%.
With CC1(O)CCN2C(=O)CCc3cccc1c32 (configuration not stated) the “lipid storage change, negative = inhibition” value was -0.531% (inactive) and the cell number change was -14.6%.
In the case of COC(=O)C1=C(c2ccc3ccccc3c2)C[C@@H]2CC[C@H]1N2C(=O)NC1Cc2ccccc2C1, the “lipid storage change, negative = inhibition” value is reported as 11.9% (inactive) and the cell number change is reported as -10.8%.
In the case of CC(C)N1CCC2(CC1)NC(CO)(CO)CO2, the “lipid storage change, negative = inhibition” value is reported as 10.4% (inactive) and the cell number change is reported as 2.89%.
For CCN(CC)S(=O)(=O)c1cc(NC(=O)C(C)N2CC=C(c3ccccc3)CC2)ccc1C (configuration not stated), the “lipid storage change, negative = inhibition” value was 2.66% (inactive) and the cell number change was -3.32%.
For CN(C)C(=O)Nc1cccc(OC(=O)N(C)C)c1, the Potency was 32.6 µM (active).
With Cn1c(=O)c2c(nc(N/N=C/c3c(O)n(-c4ccccc4)c(=S)[nH]c3=O)n2C)n(C)c1=O the “lipid storage change, negative = inhibition” value was 12.3% (inactive) and the cell number change was 0.523%.
With O=C1CN=C(c2ccccc2)c2ccccc2N1Cc1ccc(C(F)(F)F)cc1 the “outcome” value was “inactive”.
For CCC(CC)NCc1c[nH]c2ccccc12, the “lipid storage change, negative = inhibition” value was -2.64% (inactive) and the cell number change was -0.482%.
With Cc1cc(O)c(CN2CC=C(c3ccccc3)CC2)cc1C(C)C the Potency was 18.4 µM (active).
With COC(=O)C1=C(c2ccc(-c3ccccc3)c(F)c2)C[C@@H]2CC[C@H]1N2C(=O)NCCOc1ccccc1Cl the Potency was 14.6 µM (active) and the cell number change was -24.1%.
With CCCNS(=O)(=O)c1ccc(OCC(=O)N2CCN(Cc3ccc4c(c3)OCO4)CC2)c(C)c1 the “lipid storage change, negative = inhibition” value was -21.8% (inactive) and the cell number change was -6.04%.
With CN(C)c1ccc(NC(=O)CN2C(=O)CN=C(c3ccccc3)c3ccccc32)cc1 the Potency was 10.3 µM (active) and the cell number change was -43.3%.
For O=C(Nc1ccc(Cl)cc1C(=O)c1ccccc1Cl)c1ccco1, the “lipid storage change, negative = inhibition” value was -1.31% (inactive) and the cell number change was -6.61%.
With O=C(Nc1ccc(Br)cc1)c1nn(C23CC4CC(CC(C4)C2)C3)cc1Br the “lipid storage change, negative = inhibition” value was 20.5% (inactive) and the cell number change was 0.69%.
With O=C(O)C(O)(c1ccccc1)C1CCCCC1 (configuration not stated) the “lipid storage change, negative = inhibition” value was 6.74% (inactive) and the cell number change was -9.04%.
For COC(=O)C1=C(c2ccc(-c3ccccc3)c(F)c2)C[C@@H]2CC[C@H]1N2C(=O)NCCOc1ccccc1, the “outcome” value was “inactive” and the cell number change was -7.31%.
For OC(c1ccccc1)(c1ccccc1)C1CCNCC1, the Potency was 25.9 µM (active).
With COC(=O)C1=C(c2ccccc2OCc2ccccc2)C[C@@H]2CC[C@H]1N2C(=O)NCc1ccccc1 the “outcome” value was “inactive” and the cell number change was -13.3%.
For COC(=O)C1=C(c2ccc(OC(F)(F)F)cc2)C[C@@H]2CC[C@H]1N2C(=O)NCCOc1ccccc1Cl, the “outcome” value was “inactive”.
With Cc1ccc2c(CN3CC=C(c4ccccc4)CC3)cc(=O)oc2c1C the “lipid storage change, negative = inhibition” value was 10% (inactive) and the cell number change was 0.524%.
With O=C(Nc1ccc(OC(=O)N2CCCC2)cc1)N1CCOCC1 the “lipid storage change, negative = inhibition” value was 0.334% (inactive) and the cell number change was 2.4%.
In the case of CCCCc1nc2ccccc2c(=O)n1-c1ccccc1O, the “lipid storage change, negative = inhibition” value is reported as -5.09% (inactive) and the cell number change is reported as -9.96%.
In the case of COc1ccc(Oc2c(C)oc3cc(OC(=O)N(C)C)ccc3c2=O)cc1, the “lipid storage change, negative = inhibition” value is reported as 3.93% (inactive) and the cell number change is reported as 27.6%.
For CC1(C)C2CC=C(CN3CCOCC3)C1C2 (configuration not stated), the “lipid storage change, negative = inhibition” value was -7.26% (inactive) and the cell number change was 1.35%.
In the case of CC(C)(C)N(NC(=O)c1ccccc1)C(=O)c1ccccc1, the “lipid storage change, negative = inhibition” value is reported as 3.31% (inactive) and the cell number change is reported as 1.15%.
In the case of COc1ccc(C(=O)C2CCCN(Cc3ccc(C)s3)C2)c(OC)c1 (configuration not stated), the “lipid storage change, negative = inhibition” value is reported as -12.3% (inactive) and the cell number change is reported as -6.83%.
With O=C(Nc1ccccc1OC(=O)N1CCCCC1)N1CCCCC1 the “lipid storage change, negative = inhibition” value was 2.68% (inactive) and the cell number change was 3.87%.
In the case of CCOP(=O)(OCC)C(NC(=O)c1ccccc1)=C(Cl)Cl, the “lipid storage change, negative = inhibition” value is reported as 0.618% (inactive) and the cell number change is reported as 12%.
In the case of Cn1c(O)c(/C=C2\C=c3ccccc3=NC2=O)c(=O)n(C)c1=O, the “lipid storage change, negative = inhibition” value is reported as 9.12% (inactive) and the cell number change is reported as 5.41%.
For Cc1nc2ccccc2c(=O)n1-c1ccc(Cl)c(Cl)c1, the “lipid storage change, negative = inhibition” value was 5.88% (inactive) and the cell number change was 8.67%.
With CCOC(=O)c1ccc(S(=O)(=O)n2c(=O)oc3ccccc32)cc1 the Potency was 20.6 µM (active).
With CCCCn1c(O)c(C(C)=NCCCN(CC)CC)c(=O)[nH]c1=O the Potency was 23.1 µM (active) and the cell number change was -0.0737%.
For CN(C(=O)CNC(=O)OCc1ccccc1)c1ccc(Br)cc1C(=O)c1ccccc1Cl, the “lipid storage change, negative = inhibition” value was 17.8% (inactive) and the cell number change was 9.34%.
For CC1(C)COC(Nc2ccc(Cl)cc2)=N1, the “lipid storage change, negative = inhibition” value was 7.18% (inactive) and the cell number change was 0.527%.
For COc1cccc(N(C(C)=O)C2=NCCCS2)c1, the “lipid storage change, negative = inhibition” value was -1.29% (inactive) and the cell number change was 4.22%.
For CN(C)C(=O)Oc1cccc(NC(=O)N2CCOCC2)c1, the “lipid storage change, negative = inhibition” value was -2.7% (inactive) and the cell number change was -25%.
Potency is read from the fitted curve at half-maximal effect.
